Assay results taken from PubChem BioAssay AID1159580 (chemical genetic matrix, 2015).
The campaign covered roughly 5,500 compounds. About 2,000 (36%) were called active. About 18% were inconclusive and are not listed. Cut-off read from the data, not from the text of the source: active = normalized growth mostly below about 0.91 (no sharp cut-off); inconclusive = no clear call, values can overlap the other calls; inactive = mostly above about 0.92. This is one part of the list.

Assay: chemical genetic growth profiling, strain panel (AID 1159580);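 note: tested at 20 µM; growth read once vehicle control cultures reached saturation at 30 °C; 1 = growth at the plate median or of vehicle wells; lower values mean less growth of the strain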
Conditions: growth OD

Measured: normalized growth

CCn1cc(C(=O)O)c(=O)c2cc(F)c(N3CCNCC3)cc21
inactive: S. cerevisiae deletion strains, locus YJR043C, strain POL32, hits give low values 0.99 | S. cerevisiae deletion strains, locus YJR066W, strain TOR1, hits give low values 0.954 | S. cerevisiae deletion strains, locus YKL009W, strain mrt4, hits give low values 0.994 | S. cerevisiae deletion strains, locus YKL068W, hits give low values 1.01 | S. cerevisiae deletion strains, locus YKL085W, strain MDH1 (second series), hits give low values 1 | S. cerevisiae deletion strains, locus YKL085W, strain MDH1, hits give low values 1 | S. cerevisiae deletion strains, locus YKL160W, strain elf1, hits give low values 1.02 | S. cerevisiae deletion strains, locus YKL190W, strain CNB1, hits give low values 1.01 | S. cerevisiae deletion strains, locus YKR001C, strain vps1, hits give low values 0.985 | S. cerevisiae deletion strains, locus YKR026C, strain gcn3, hits give low values 0.978 | S. cerevisiae deletion strains, locus YKR091W, strain srl3, hits give low values 0.992 | S. cerevisiae deletion strains, locus YLL001W, strain dnm1, hits give low values 0.998 | S. cerevisiae deletion strains, locus YLL026W, hits give low values 0.992 | S. cerevisiae deletion strains, locus YLL041C, strain sdh2, hits give low values 0.981 | S. cerevisiae deletion strains, locus YLR027C, strain aat2, hits give low values 0.988 | S. cerevisiae deletion strains, locus YLR039C, strain RIC1, hits give low values 0.92 | S. cerevisiae deletion strains, locus YLR058C, strain SHM2, hits give low values 1.01 | S. cerevisiae deletion strains, locus YLR102C, strain apc9, hits give low values 1 | S. cerevisiae deletion strains, locus YLR113W, strain HOG1, hits give low values 1.02 | S. cerevisiae deletion strains, locus YLR221C, strain rsa3, hits give low values 1.01 | S. cerevisiae deletion strains, locus YLR258W, strain gsy2, hits give low values 0.988 | S. cerevisiae deletion strains, locus YLR262C, strain YPT6 (second series), hits give low values 0.97 | S. cerevisiae deletion strains, locus YLR262C, strain YPT6, hits give low values 0.92 | S. cerevisiae deletion strains, locus YLR268W, strain sec22, hits give low values 0.96 | S. cerevisiae deletion strains, locus YLR320W, strain mms22, hits give low values 0.998 | S. cerevisiae deletion strains, locus YLR330W, strain CHS5, hits give low values 1 | S. cerevisiae deletion strains, locus YLR342W, strain FKS1 (second series), hits give low values 0.927 | S. cerevisiae deletion strains, locus YLR342W, strain FKS1, hits give low values 0.991 | S. cerevisiae deletion strains, locus YLR357W, strain rsc2, hits give low values 0.95 | S. cerevisiae deletion strains, locus YLR370C, strain arc18, hits give low values 0.982 | S. cerevisiae deletion strains, locus YLR371W, strain rom2, hits give low values 1.01 | S. cerevisiae deletion strains, locus YLR384C, strain iki3, hits give low values 0.983 | S. cerevisiae deletion strains, locus YLR418C, strain cdc73, hits give low values 0.924 | S. cerevisiae deletion strains, locus YML016C, strain PPZ1, hits give low values 1 | S. cerevisiae deletion strains, locus YML032C, strain rad52, hits give low values 0.987 | S. cerevisiae deletion strains, locus YML120C, strain ndi1, hits give low values 0.976 | S. cerevisiae deletion strains, locus YML124C, strain tub3, hits give low values 1 | S. cerevisiae deletion strains, locus YMR058W, strain fet3, hits give low values 0.986 | S. cerevisiae deletion strains, locus YMR078C, strain ctf18, hits give low values 1.01 | S. cerevisiae deletion strains, locus YMR125W, strain sto1, hits give low values 0.965 | S. cerevisiae deletion strains, locus YMR129W, hits give low values 0.969 | S. cerevisiae deletion strains, locus YMR205C, strain PFK2, hits give low values 1.01 | S. cerevisiae deletion strains, locus YMR223W, strain ubp8, hits give low values 0.989 | S. cerevisiae deletion strains, locus YMR231W, strain pep5, hits give low values 0.987 | S. cerevisiae deletion strains, locus YMR263W, strain SAP30, hits give low values 0.998 | S. cerevisiae deletion strains, locus YMR307W, strain GAS1, hits give low values 0.899 | S. cerevisiae deletion strains, locus YNL067W, strain RPL9B, hits give low values 1.01 | S. cerevisiae deletion strains, locus YNL071W, strain lat1, hits give low values 0.962 | S. cerevisiae deletion strains, locus YNL128W, strain TEP1, hits give low values 1.03 | S. cerevisiae deletion strains, locus YNL183C, strain NPR1, hits give low values 0.962 | S. cerevisiae deletion strains, locus YNL209W, strain ssb2, hits give low values 0.986 | S. cerevisiae deletion strains, locus YNL233W, strain BNI4, hits give low values 0.998 | S. cerevisiae deletion strains, locus YNL248C, strain rpa49, hits give low values 0.992 | S. cerevisiae deletion strains, locus YNL250W, strain rad50, hits give low values 0.985 | S. cerevisiae deletion strains, locus YNL271C, strain bni1, hits give low values 0.986 | S. cerevisiae deletion strains, locus YNL298W, strain CLA4, hits give low values 0.99 | S. cerevisiae deletion strains, locus YNL307C, strain MCK1, hits give low values 0.997 | S. cerevisiae deletion strains, locus YNL322C, strain KRE1 (second series), hits give low values 0.981 | S. cerevisiae deletion strains, locus YNR049C, strain mso1, hits give low values 0.985 | S. cerevisiae deletion strains, locus YNR052C, strain pop2, hits give low values 0.998 | S. cerevisiae deletion strains, locus YOL006C, strain TOP1, hits give low values 0.965 | S. cerevisiae deletion strains, locus YOL012C, strain htz1 0.792 | S. cerevisiae deletion strains, locus YOL147C, strain pex11, hits give low values 0.999 | S. cerevisiae deletion strains, locus YOR001W, strain rrp6, hits give low values 0.94 | S. cerevisiae deletion strains, locus YOR061W, strain CKA2, hits give low values 1 | S. cerevisiae deletion strains, locus YOR069W, strain VPS5, hits give low values 1.01 | S. cerevisiae deletion strains, locus YOR070C, strain gyp1, hits give low values 0.979 | S. cerevisiae deletion strains, locus YOR080W, strain dia2, hits give low values 0.974 | S. cerevisiae deletion strains, locus YOR083W, strain WHI5, hits give low values 1.04 | S. cerevisiae deletion strains, locus YOR106W, strain vam3, hits give low values 1 | S. cerevisiae deletion strains, locus YOR136W, strain idh2, hits give low values 1.01 | S. cerevisiae deletion strains, locus YOR144C, strain elg1, hits give low values 0.998 | S. cerevisiae deletion strains, locus YOR184W, strain ser1, hits give low values 1.01 | S. cerevisiae deletion strains, locus YOR231W, strain MKK1, hits give low values 0.988 | S. cerevisiae deletion strains, locus YOR265W, strain rbl2, hits give low values 0.983 | S. cerevisiae deletion strains, locus YOR270C, strain vph1, hits give low values 0.956 | S. cerevisiae deletion strains, locus YOR290C, strain snf2, hits give low values 0.974 | S. cerevisiae deletion strains, locus YOR316C, strain cot1, hits give low values 1.01 | S. cerevisiae deletion strains, locus YPL051W, strain arl3, hits give low values 0.994 | S. cerevisiae deletion strains, locus YPL055C, strain LGE1, hits give low values 0.991 | S. cerevisiae deletion strains, locus YPL078C, strain atp4, hits give low values 0.979 | S. cerevisiae deletion strains, locus YPL106C, strain sse1, hits give low values 0.972 | S. cerevisiae deletion strains, locus YPL240C, strain hsp82, hits give low values 0.983 | S. cerevisiae deletion strains, locus YPL256C, strain CLN2, hits give low values 0.944 | S. cerevisiae deletion strains, locus YPR119W, strain clb2, hits give low values 1 | S. cerevisiae deletion strains, locus YPR141C, strain kar3, hits give low values 1 | S. cerevisiae deletion strains, locus YPR163C, strain tif3, hits give low values 1 | S. cerevisiae deletion strains, locus YPR167C, strain met16, hits give low values 1.01 | S. cerevisiae deletion strains, strain wtn01, hits give low values 0.998 | S. cerevisiae strains, strain wild type, hits give low values 1.01
